In PubChem BioAssay (NCATS):
Records with an inconclusive call do not appear. Where a call stands in place of a potency, no number is given. Values without a mark were called inactive. Calls of active or inactive are those of the source. Calls come from the whole dose curve; as a rule, active = well fitted cell-killing curve with a large enough effect; inconclusive = small, poorly fitted or top-dose-only effect, or effect the other way; inactive = flat fitted curve, though single readings scatter.

Tests used:
Assay in all cases: Primary qHTS to identify gynecologic anti-cancer compounds using libraries of approved drugs and bioactive compounds (AID 1345084); note: nearly all actives have a fitted effect of over 55% in size
C33A = details: Gynecologic cancer cell panel viability, ATPlite luminescence, 48 h; series mostly up to 57.5 µM
Outline: (§1)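 Cells, 1,000 per well, were allowed to settle for 16 h at 37 C before compound addition. Five concentrations were tested for 48 h, and viability was read by ATPlite luminescence after 15 min at room temperature.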

CASKI = details: Gynecologic cancer cell panel viability, ATPlite luminescence, 48 h; series mostly up to 57.5 µM
Outline: as §1

Es-2 = details: Gynecologic cancer cell panel viability, ATPlite luminescence, 48 h; series mostly up to 57.5 µM
Outline: as §1

Hek293T = details: Gynecologic cancer cell panel viability, ATPlite luminescence, 48 h, control line for the selectivity index; series mostly up to 57.5 µM
Outline: as §1

JEG-3 = details: Gynecologic cancer cell panel viability, ATPlite luminescence, 48 h; series mostly up to 57.5 µM
Outline: as §1

OV90 = details: Gynecologic cancer cell panel viability, ATPlite luminescence, 48 h; series mostly up to 57.5 µM
Outline: as §1

PA-1 = details: Gynecologic cancer cell panel viability, ATPlite luminescence, 48 h; series mostly up to 57.5 µM
Outline: as §1

Tov-21-G = details: Gynecologic cancer cell panel viability, ATPlite luminescence, 48 h; series mostly up to 57.5 µM
Outline: as §1

Tov112D = details: Gynecologic cancer cell panel viability, ATPlite luminescence, 48 h; series mostly up to 57.5 µM
Outline: as §1

HeLa = details: Gynecologic cancer cell panel viability, ATPlite luminescence, 48 h; series mostly up to 57.5 µM
Outline: as §1

SKOV3 = details: Gynecologic cancer cell panel viability, ATPlite luminescence, 48 h; series mostly up to 57.5 µM
Outline: as §1
Potency is the fitted concentration of half-maximal effect.

Structure (SMILES)	Potency (C33A)	Potency (CASKI)	Potency (Es-2)	Potency (Hek293T)	Potency (JEG-3)	Potency (OV90)	Potency (PA-1)	Potency (Tov-21-G)	Potency (Tov112D)	Potency (HeLa)	Potency (SKOV3)
Cc1nc(Nc2cnn(C3CCNCC3)c2)nc2c1N(C)C(=O)c1cc3ccccc3cc1N2C	inactive	inactive	inactive	inactive	inactive	inactive	inactive	inactive	inactive	–	–
C=C1C(=O)OC2/C=C(\C)CC/C=C(\C)CC(OC(C)=O)C12 (stereo unspecified)	inactive	inactive	–	inactive	inactive	inactive	–	inactive	inactive	inactive	–
Cc1nc(NC(=O)N2CCCC2C(N)=O)sc1-c1ccnc(C(C)(C)C(F)(F)F)c1 (stereo unspecified)	inactive	3.55 µM (active)	inactive	inactive	inactive	–	–	inactive	inactive	–	8.91 µM (active)
C=C1CC2OC(=O)C(=C)C2C(OC(=O)/C(C)=C\C)CC2(C)OC1=CC2=O (stereo unspecified)	11.2 µM (active)	inactive	10 µM (active)	–	–	inactive	–	11.2 µM (active)	inactive	inactive	11.2 µM (active)
CC(C)C[C@H](C(=O)O)c1cc(-c2ccc(C(F)(F)F)cc2)cc(-c2ccc(C(F)(F)F)cc2)c1	inactive	inactive	inactive	–	inactive	–	–	inactive	inactive	–	inactive
O=C(NCCN1CCOCC1)c1cc2c(Oc3ccc(NC(=O)C4(C(=O)Nc5ccc(F)cc5)CC4)cc3)ccnc2[nH]1	inactive	inactive	–	inactive	inactive	–	inactive	inactive	inactive	inactive	inactive
CC#CC(=O)Nc1ccc2ncnc(Nc3cccc(Br)c3)c2c1	11.2 µM (active)	8.91 µM (active)	14.1 µM (active)	–	inactive	inactive	7.94 µM (active)	14.1 µM (active)	12.6 µM (active)	–	–
O=C(O)CSc1cc(NS(=O)(=O)c2ccc(Br)cc2)c2ccccc2c1O	inactive	inactive	inactive	inactive	–	inactive	–	–	–	–	–
C=CC(=O)N1CCC(Oc2cc3c(Nc4ccc(Cl)c(Cl)c4F)ncnc3cc2OC)CC1	inactive	22.4 µM (active)	inactive	–	inactive	–	–	25.1 µM (active)	–	–	–
CCOc1ccc(Cc2nc(-c3c(C)nc4ccccn34)cs2)cc1	0.355 µM (active)	–	0.0891 µM (active)	–	–	–	–	–	–	–	–
COc1cc(F)c(F)c(Nc2ccc(I)cc2F)c1NS(=O)(=O)C1(CC(O)CO)CC1 (stereo unspecified)	inactive	inactive	–	inactive	inactive	–	inactive	–	inactive	inactive	–
O=S(=O)(NCc1cccc2ccccc12)c1cc(Cl)c(Oc2cccc(N3CCNCC3)c2)s1	inactive	inactive	–	–	inactive	inactive	–	inactive	inactive	inactive	–
C=C(C)C(=O)O[C@H]1[C@H]2C(=C)C(=O)O[C@@H]2C[C@@H](C)[C@@H]2O[C@@H]2C(=O)[C@](C)(O)[C@@H]1OC(=O)C(=C)C	10 µM (active)	10 µM (active)	7.94 µM (active)	2.82 µM (active)	12.6 µM (active)	–	–	–	–	–	10 µM (active)
O=C(NCCCNC(=O)c1ccc[nH]c1=O)c1cc(-c2ccccc2)on1	inactive	inactive	–	–	–	–	8.91 µM (active)	–	inactive	–	inactive
COCC(=O)NC/C=C/c1ccc2ncnc(Nc3ccc(Oc4ccc(C)nc4)c(C)c3)c2c1	inactive	–	inactive	inactive	inactive	inactive	inactive	inactive	inactive	inactive	31.6 µM (active)
Cc1c(OCc2cccc(-c3ccc(C(=O)O)cc3)c2)cc2c(c1C)C(=O)C(C1CCCC1)C2 (stereo unspecified)	inactive	–	inactive	inactive	inactive	inactive	inactive	inactive	inactive	inactive	–
N#Cc1ccc(O[C@@H]2c3ccccc3C[C@H]2N2CCC[C@@H](N)C2)c(Cl)c1	inactive	–	–	inactive	inactive	inactive	inactive	–	inactive	inactive	–
O=C(NCCCCCCCCNC(=O)C(Cl)Cl)C(Cl)Cl	inactive	–	inactive	inactive	inactive	–	inactive	inactive	inactive	inactive	–
Cc1cc(Nc2nc(-c3ccccc3)nc3ccccc23)n[nH]1	inactive	–	inactive	–	–	inactive	10 µM (active)	10 µM (active)	inactive	–	–
C=C1C(=O)O[C@@H]2C[C@H](C)[C@@H]3CC(=O)C(C)=C3C[C@H]12	28.2 µM (active)	–	–	–	–	–	–	–	–	inactive	–
